Data published in PubChem BioAssay.

How the values were obtained:
[1] = test system: Botulinum neurotoxin type F light chain protease (Clostridium botulinum); experiment: Clostridium botulinum type F light chain protease inhibitors, microsphere substrate cleavage, validation (AID 588459); conditions: multiplex microsphere protease substrate cleavage assay, flow cytometry; at 10 µM; active compounds read high
[2] = biological target: Botulinum neurotoxin type A (Clostridium botulinum) (UniProt P0DPI0); experiment: BoNT/A light chain protease inhibitors, biochemical, multiplex microsphere flow cytometry, validation set (AID 588460); conditions: at 10 µM, active compounds read high
[3] = biological target: Lethal factor (Bacillus anthracis) (UniProt P15917); experiment: Bacillus anthracis lethal factor inhibition, microsphere flow cytometry protease assay, validation at 10 µM (AID 588461); conditions: multiplex microsphere protease cleavage assay, active compounds read high

Measured: inhibition

Sequence of Lethal factor (Bacillus anthracis) (P15917 whole entry, looked up): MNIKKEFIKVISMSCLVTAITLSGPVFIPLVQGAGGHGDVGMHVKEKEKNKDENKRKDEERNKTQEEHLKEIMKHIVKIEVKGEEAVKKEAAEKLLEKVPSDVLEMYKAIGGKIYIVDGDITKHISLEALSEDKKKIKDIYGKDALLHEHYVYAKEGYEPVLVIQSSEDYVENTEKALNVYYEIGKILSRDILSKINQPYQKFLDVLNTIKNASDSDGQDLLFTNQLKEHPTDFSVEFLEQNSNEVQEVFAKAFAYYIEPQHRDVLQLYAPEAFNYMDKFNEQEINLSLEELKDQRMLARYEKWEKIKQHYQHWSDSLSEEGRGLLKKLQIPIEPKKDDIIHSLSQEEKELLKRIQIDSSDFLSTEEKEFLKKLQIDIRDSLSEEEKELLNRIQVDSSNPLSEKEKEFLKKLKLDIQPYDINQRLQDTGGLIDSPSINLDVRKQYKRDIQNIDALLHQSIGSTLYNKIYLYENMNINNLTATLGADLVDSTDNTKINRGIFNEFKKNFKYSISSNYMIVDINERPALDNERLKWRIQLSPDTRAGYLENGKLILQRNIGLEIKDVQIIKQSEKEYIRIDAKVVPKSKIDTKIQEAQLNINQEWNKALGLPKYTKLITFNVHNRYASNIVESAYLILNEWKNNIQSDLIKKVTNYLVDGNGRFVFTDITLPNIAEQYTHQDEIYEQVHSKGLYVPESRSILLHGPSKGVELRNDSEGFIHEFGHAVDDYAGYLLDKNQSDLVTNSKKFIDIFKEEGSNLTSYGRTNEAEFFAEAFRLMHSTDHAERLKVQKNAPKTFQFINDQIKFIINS
Sequence of Botulinum neurotoxin type A (Clostridium botulinum) (P0DPI0 whole entry, looked up): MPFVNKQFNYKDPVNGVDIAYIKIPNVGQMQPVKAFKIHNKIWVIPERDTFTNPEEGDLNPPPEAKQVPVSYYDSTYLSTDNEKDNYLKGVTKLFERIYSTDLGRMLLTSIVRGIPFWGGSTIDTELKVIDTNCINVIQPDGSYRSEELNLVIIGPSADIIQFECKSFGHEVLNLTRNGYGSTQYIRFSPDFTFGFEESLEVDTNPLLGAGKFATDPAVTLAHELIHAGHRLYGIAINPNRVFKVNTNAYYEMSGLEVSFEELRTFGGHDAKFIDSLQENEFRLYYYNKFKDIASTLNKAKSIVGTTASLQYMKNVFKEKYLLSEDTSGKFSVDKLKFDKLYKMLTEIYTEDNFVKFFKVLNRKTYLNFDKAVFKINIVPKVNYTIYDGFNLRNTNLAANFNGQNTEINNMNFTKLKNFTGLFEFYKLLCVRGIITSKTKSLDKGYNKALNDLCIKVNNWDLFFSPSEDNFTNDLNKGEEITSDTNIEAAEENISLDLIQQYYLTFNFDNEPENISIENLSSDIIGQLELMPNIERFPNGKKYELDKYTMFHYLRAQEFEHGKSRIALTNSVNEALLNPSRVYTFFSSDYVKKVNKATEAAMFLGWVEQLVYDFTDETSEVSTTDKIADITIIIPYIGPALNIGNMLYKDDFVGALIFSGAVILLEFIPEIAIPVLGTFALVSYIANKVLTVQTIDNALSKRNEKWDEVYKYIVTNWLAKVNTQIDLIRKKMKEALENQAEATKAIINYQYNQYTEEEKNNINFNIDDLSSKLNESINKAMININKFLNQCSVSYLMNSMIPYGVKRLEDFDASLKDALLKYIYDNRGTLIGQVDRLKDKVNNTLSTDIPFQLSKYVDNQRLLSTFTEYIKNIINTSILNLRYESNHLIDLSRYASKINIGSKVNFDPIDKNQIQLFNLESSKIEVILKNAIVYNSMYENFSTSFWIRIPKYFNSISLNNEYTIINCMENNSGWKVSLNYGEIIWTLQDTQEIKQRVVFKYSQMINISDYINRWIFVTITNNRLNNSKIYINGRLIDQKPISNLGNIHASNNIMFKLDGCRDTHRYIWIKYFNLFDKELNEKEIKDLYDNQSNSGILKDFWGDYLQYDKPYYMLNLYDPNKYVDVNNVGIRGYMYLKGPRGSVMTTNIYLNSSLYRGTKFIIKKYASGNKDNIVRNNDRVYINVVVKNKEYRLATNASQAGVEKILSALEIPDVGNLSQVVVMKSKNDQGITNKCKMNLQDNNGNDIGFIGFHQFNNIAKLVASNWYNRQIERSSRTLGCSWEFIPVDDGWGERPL

O=[N+]([O-])c1cc(/C=N/n2cnnc2)ccc1N1CCCC1
inactive: [1] -0.9% | [2] -0.6% | [3] -3.3%

NCc1ccccc1COc1ccccc1
inactive: [1] 2.3% | [2] 0.1% | [3] -1.7%

COc1ccc2oc(-c3ccco3)cc(=O)c2c1
inactive: [1] 3% | [2] -0.8% | [3] -7%

CN(C)CCC(c1ccccc1)c1ccccn1 (stereo unspecified)
inactive: [1] -2.8% | [2] -0.2% | [3] 2.6%

CCC(C(=O)OCCN(CC)CC)c1ccccc1 (stereo unspecified)
inactive: [1] 2.4% | [2] 0.3% | [3] 3.3%

CC[n+]1c(C)sc2cc(C)ccc21
inactive: [1] 3.6% | [2] 1.9% | [3] -1.6%

O=C(N1CCCCC1)C1(c2ccccc2)CCOCC1
inactive: [1] 1.7% | [2] 1.3% | [3] -2.1%

CC(=O)N1c2ccccc2C(C)=CC1(C)C
inactive: [1] 2.3% | [2] -0.7% | [3] -8.5%

Fc1ccc(C(c2ccc(F)cc2)N2CCN(C/C=C/c3ccccc3)CC2)cc1
inactive: [1] -5.9% | [2] -1.8% | [3] -5.7%

COc1ccc(C2C3C(C)=NN=C3CC(C)(O)C2C(C)=O)cc1 (stereo unspecified)
inactive: [1] -2% | [2] -0.6% | [3] 4%

COc1cc2c(cc1OC)CN(C(=O)c1ccc(S(=O)(=O)N(C)c3ccccc3)cc1)CC2
inactive: [1] 0.9% | [2] 0.6% | [3] 3.4%

CN(Cc1c(C(=O)N(C)Cc2ccccc2)nc2ccccn12)CC1Cc2ccccc2O1 (stereo unspecified)
inactive: [1] 4.4% | [2] 0.4% | [3] -5.9%

COC(=O)C1=C(C)NC(C)=C([N+](=O)[O-])C1c1ccccc1C(F)(F)F (stereo unspecified)
inactive: [1] -0.4% | [2] -1% | [3] -11.2%

O=C(Cc1ccccc1[N+](=O)[O-])NCCCN1CCOCC1
inactive: [1] -1.6% | [2] -0.1% | [3] 6.7%

O=C(CNC(=O)OCc1ccccc1)Oc1cc2oc(=O)cc(-c3ccccc3)c2cc1Cl
inactive: [1] 2.7% | [2] 0.9% | [3] 11.5%

O=C(O)COc1ccc2occ(C(=O)c3ccccc3)c2c1
inactive: [1] -1.3% | [2] 0.2% | [3] 4.6%

C[C@]12CC[C@@H]3c4ccc(O)cc4CC[C@H]3[C@@H]1CC[C@@H]2OC(=O)CCC(=O)O
inactive: [1] -0.1% | [2] -0.4% | [3] -10%

CCOC(=O)C1=C(N)Oc2c(oc(CO)cc2=O)C1c1ccc(F)c(F)c1 (stereo unspecified)
inactive: [1] 2.1% | [2] 0.3% | [3] -2.3%

O=C(/C=C/c1ccco1)NCc1ccc2c(c1)OCO2
inactive: [1] -2.9% | [2] -0.4% | [3] 6.8%

O=C(O)C1CCN(C(=O)COc2ccc3c4c(c(=O)oc3c2)CCC4)CC1
inactive: [1] 3% | [2] -1.1% | [3] 2.5%

CCCCCCCC(=O)OCC(O)CO (stereo unspecified)
inactive: [1] -6.1% | [2] -0.1% | [3] -2%

Cc1ccc2c(CN3CCN(Cc4ccc5c(c4)OCO5)CC3)cc(=O)oc2c1C
inactive: [1] -2.8% | [2] 0.6% | [3] -5.7%

COC(=O)c1ccccc1NC(=O)c1ccc(COc2ccc3c(c2)CCC3)cc1
inactive: [1] 2.7% | [2] -0.5% | [3] 2%

CC(=O)O[C@H]1CSC[C@H]1NC(=O)c1ccccc1
inactive: [1] -2.6% | [2] -1.2% | [3] -4.4%

Clc1ccc2c(c1)CCc1cccnc1C2=C1CCNCC1
inactive: [1] -4.1% | [2] -0.7% | [3] 5.5%

CC1=NS(=O)(=O)c2cc(Cl)ccc2N1
inactive: [1] 1.4% | [2] -0.3% | [3] -1.8%

C[C@@H]1C[C@H]2[C@@H]3CCC4=CC(=O)C=C[C@]4(C)[C@@]3(F)[C@@H](O)C[C@]2(C)[C@H]1C(=O)CO
inactive: [1] 0.3% | [2] -1.7% | [3] 7.4%

CC[n+]1ccc2cc(OC)c(OC)cc2c1Cc1ccc(OC)c(OC)c1
inactive: [1] -0.2% | [2] 0.7% | [3] -0.5%

Cc1ccc([N+](=O)[O-])cc1NC1OC(CO)C(O)C1O (stereo unspecified)
inactive: [1] 1.5% | [2] -1.1% | [3] -1.7%

CC(=O)CCc1oc2ccccc2c1-c1ccccc1
inactive: [1] -0.7% | [2] -1.4% | [3] -3.1%

CCN1C(=O)C(CC(=O)Nc2ccc(OC)cc2)N(CCc2ccc(F)cc2)C1=S (stereo unspecified)
inactive: [1] 0.2% | [2] 1.4% | [3] 1.4%

CC1(C)CC(=O)c2cnc(NC(=O)C3CCCC3)nc2C1
inactive: [1] 1.2% | [2] -1.3% | [3] -3.2%

Cc1ccc(Cl)c(Nc2ccccc2C(=O)O)c1Cl
inactive: [1] -4.5% | [2] 0.2% | [3] 0.3%

COc1ccc(C(C)N2CC34C=CC(O3)C(C(=O)OCC(C)C)C4C2=O)cc1 (stereo unspecified)
inactive: [1] -1.9% | [2] -1.2% | [3] 0.2%

O=S(=O)(CCc1nc2ccccc2[nH]1)c1ccc(Cl)cc1
inactive: [1] 3% | [2] -0.3% | [3] 3.5%

c1ccc(Cn2nnc3cnccc32)cc1
inactive: [1] 3.6% | [2] -0.8% | [3] 1.4%

CC(C)(C)NCC(O)COc1cccc2c1C[C@H](O)[C@H](O)C2 (stereo partly specified)
inactive: [1] -2.3% | [2] 0.4% | [3] 1.6%

O=C1c2cccc3cccc(c23)C(=O)N1c1ccccn1
inactive: [1] -2.7% | [2] 0.1% | [3] 1.1%

CC(C)OC(=O)CC1C(=O)NCCN1C(=S)NC(=O)c1ccccc1Cl (stereo unspecified)
inactive: [1] -1.8% | [2] -0.4% | [3] -0.2%

COC(=O)C1[C@H]2C(=O)N(Cc3cccs3)C[C@]23C=C[C@H]1O3 (stereo partly specified)
inactive: [1] -0.5% | [2] -0.7% | [3] -4%

N#C/C(C(N)=O)=c1/ccc2c(c1)N1C3=C(CCCC3)CC3CCCCC31N=2 (stereo unspecified)
inactive: [1] -0.8% | [2] 2.4% | [3] -2.3%

COc1ccc(NC(=O)C2CCCN2C(=O)OC(C)(C)C)cc1 (stereo unspecified)
inactive: [1] 4.1% | [2] 0.9% | [3] -2.4%

Cc1c(OCC(=O)NC(Cc2c[nH]c3ccc(O)cc23)C(=O)O)ccc2c3c(c(=O)oc12)CCC3 (stereo unspecified)
inactive: [1] 3.2% | [2] -1.1% | [3] 3.7%

CCN1C(=O)C(CC(=O)Nc2ccc(F)cc2)N(Cc2ccco2)C1=S (stereo unspecified)
inactive: [1] -2.9% | [2] -2.8% | [3] -7.4%

CC(=O)Nc1ccc(S(=O)(=O)c2ccc(N)cc2)cc1
inactive: [1] -3.7% | [2] -0.4% | [3] -3.2%

CCc1c(C)c2ccc(OCC(=O)OC(C)C)c(C)c2oc1=O
inactive: [1] -1.9% | [2] -0.4% | [3] -1.3%

CCC1(c2ccccc2)NC(=S)N(c2ccc(C)c(C)c2)N1 (stereo unspecified)
inactive: [1] 1% | [2] -0.8% | [3] -3%

S=C(c1ccc2c(c1)OCO2)N1CCCCC1
inactive: [1] 1.1% | [2] -1.6% | [3] -0.2%

CCC(=O)O[C@]1(C(=O)CCl)[C@@H](C)C[C@H]2[C@@H]3CCC4=CC(=O)C=C[C@]4(C)[C@@]3(F)[C@@H](O)C[C@@]21C
inactive: [1] -0.5% | [2] -1.2% | [3] -3.4%

O=C(c1cc2cc(Br)ccc2o1)N1CCCC1
inactive: [1] -9.1% | [2] -4.2% | [3] -3.2%

CCOC(=O)c1cnc2ccccc2c1NCCO
inactive: [1] -1.1% | [2] 0% | [3] 5.8%

COc1cc(CNCCc2ccccc2F)ccc1OCC(=O)N1CCCCC1
inactive: [1] 5.4% | [2] -0.1% | [3] 1%

CC1(C)CC(NC(=O)C23CCC(C)(C(=O)C2=O)C3(C)C)CC(C)(C)N1 (stereo unspecified)
inactive: [1] 2.9% | [2] -0.7% | [3] -4.5%

COc1cc(OC)c(C2C(C#N)=C(N)OC3=C2C(=O)CC(C)(C)C3)cc1OC (stereo unspecified)
inactive: [1] -2.6% | [2] 0.8% | [3] 4.6%

CC(C)CN1CC(C(=O)O)CC1=O (stereo unspecified)
inactive: [1] 3.8% | [2] -1.3% | [3] 1.5%

COC(=O)C1=C(C)NC(C)=C(C(=O)OCCN(C)Cc2ccccc2)C1c1cccc([N+](=O)[O-])c1 (stereo unspecified)
inactive: [1] -2.1% | [2] -0.8% | [3] -3.7%

CN1C(=O)C(O)(CC(=O)/C=C/C=C/c2ccccc2)c2ccccc21 (stereo unspecified)
inactive: [1] -1.9% | [2] -0.3% | [3] -0.3%

Cc1oncc1C(=O)Nc1ccc(C(F)(F)F)cc1
inactive: [1] 0.9% | [2] 0.7% | [3] 2.2%

CC(=O)N1CCN2C(=O)C1CCCC(=O)c1cc(C(C)C)ccc12 (stereo unspecified)
inactive: [1] -1.6% | [2] -1.6% | [3] -5.3%

O=C(/C=C/c1ccc2c(c1)OCO2)NCc1ccc(F)cc1
inactive: [1] -14.5% | [2] -2.4% | [3] -3.4%

COc1ccc(CC(=O)Nc2cccc(C(=O)Nc3ccccc3C(=O)O)c2)cc1OC
inactive: [1] -5.3% | [2] -3.3% | [3] 1.8%

CC(=O)OC[C@H]1O[C@@H](Sc2cccc3cccnc23)[C@H](OC(C)=O)[C@@H](OC(C)=O)[C@H]1OC(C)=O
inactive: [1] -3.9% | [2] -0.4% | [3] 0.7%
